The test system of this assay is Leishmania donovani. Put plainly: Leishmania intramacrophage assay. In kind it is functional, organism-based. The arrangement: scale not given: in the data most compounds retested in dose-response had high values.

The campaign covered roughly 69,000 compounds. About 1,000 (1.4%) showed an effect of 50% or more. What follows is part of a selection rich in strong results, with near analogues and random picks from the rest.

As to `CC(C)N(CCO)C(=O)C1CCC(=O)N(CCc2cccc(F)c2)C1` (stereo not drawn), the “Percent Effect” value (30.3 µM, […]) is 21.22%.
Still for that read-out and setting: the same measure for `OCC1(Cc2ccc(Cl)cc2)CCN(Cc2cccnc2)CC1`: 13.26%; for `Cc1n[nH]c(C)c1NC(=O)Nc1cccnc1N1CCCC1`: -22.16%; for `CSc1ccc2cc(CN(C)CCO)c(=O)[nH]c2c1`: 10.15%.
On the same count and under the same terms, the value for `COCc1cn(C2CCN(CCC(C)c3ccccc3)CC2)nn1` (stereo not drawn) was 15.55%; that for `CNCc1cn(C2CCN(CCC(C)c3ccccc3)CC2)nn1` (stereo not drawn) was 69.72%.
`CC(CCN1CCC(n2cc(CCO)nn2)CC1)c1ccccc1` (stereo not drawn): the “Percent Effect” value (30.3 µM, […]) came out at 17.91%.
Still for that read-out and setting: the same measure for `Cc1noc(C)c1CCCNC(=O)C1CCCN(C(=O)C2CC2)C1` (stereo not drawn): 17.01%.
For the compound `CCSc1cc(C(=O)NCCNC(=O)Cc2ccccc2)ccn1`, where the note is “30.3 µM, […]”, the “Percent Effect” value is 42.53%.
Same read-out and setting: the same measure for `CCSc1cc(C(=O)NCc2ccc(C(=O)NC)cc2)ccn1`: -0.2287%.
As for `CCSc1cc(C(=O)NCc2ccccc2O)ccn1`, where the note is “30 µM, 30.03 µM”, the “Percent Effect” value was 52.62%.
As to `COCCC(=O)N[C@H]1CN(c2nc(C)c3c(n2)CCCC3)C[C@@H]1C1CC1`, where the note is “30.3 µM, […]”, the “Percent Effect” value was -3.355%.
On the same count and under the same terms, the value for `CNCC(=O)N[C@H]1CN(c2nc(C)c3c(n2)CCCC3)C[C@@H]1C1CC1` was 61.72%.
On the same count and under the same terms, the value for `CNc1nc(N2C[C@H](NC(=O)CCOC)[C@@H](C3CC3)C2)nc2c1CCC2` was 20.37%.
Same read-out and setting: the same measure for `Cc1ccc(CN(C)C(=O)c2cnsn2)cc1`: 19.42%.
`CCn1nc(CC(C)C)cc1C(=O)N1CC(c2ccncc2)C1`: the “Percent Effect” value (30.3 µM, […]) is reported as 24.78%.
On the same count and under the same terms, the value for `CCC(C(=O)NCCc1nc(C)cc(C(F)(F)F)n1)n1cccn1` (stereo not drawn) was 69.8%; that for `CCC(C(=O)NCc1nc(C)cc(C(F)(F)F)n1)n1cccn1` (stereo not drawn) was 13.87%; that for `CCOCC(=O)NCCc1nc(C)cc(C(F)(F)F)n1` was -29.08%.
As to `O=C(CC1NC(N2CCc3ccccc3C2)=NC1=O)Nc1ccccc1` (stereo not drawn), the “Percent Effect” value (30.3 µM, […]) is listed as 4.892%.
On the same count and under the same terms, the same measure for `COCCC(=O)N1CCN(CC(C)C)c2nc(C)ccc2C1.O=C(O)C(F)(F)F`: 8.451%; for `CC1(NC(=O)Cc2cccs2)CCS(=O)(=O)C1` (stereo not drawn): 19.51%; for `CC(C)Cn1nc2ccc(S(=O)(=O)N3CCC(C)CC3)cn2c1=O`: 58.76%.
For the compound `CCn1nc2ccc(S(=O)(=O)N3CCSCC3)cn2c1=O`, where the note is “30.3 µM, […]”, the “Percent Effect” value came to 8.958%.
The same measure, in the same setting: the same measure for `CC(C)CCn1nc2ccc(S(=O)(=O)N3CCOCC3)cn2c1=O`: -38.47%; for `CCN(C)S(=O)(=O)N(Cc1cscn1)c1ccccc1`: -18.14%.
Take `Cc1nc(C2CCCN2CCCS(N)(=O)=O)no1` (stereo not drawn): the “Percent Effect” value (30 µM) was 6.42%.
Turning to `Cn1cccc1-c1cc(C(=O)NCCCc2csc(N)n2)[nH]n1`, the “Percent Effect” value (30.3 µM, […]) was 54.27%.
As for `Cc1ccc(-c2cc(C(=O)NCCCc3csc(N)n3)[nH]n2)o1`, for the setting “30.3 µM, […]”, the “Percent Effect” value is listed as -46.01%.
The same measure, in the same setting: the value for `Cc1ccc(-c2cc(C(=O)NCCCc3csc(N)n3)[nH]n2)s1` was 19.81%; that for `Cc1ccc(N2CC[C@@H]3O[C@@H](COCc4cccnc4)CC[C@@H]32)nn1.O=C(O)C(F)(F)F.O=C(O)C(F)(F)F` was -9.892%.
Consider `CCN1CC2(CCNCC2)COc2ccccc2S1(=O)=O.O=C(O)C(F)(F)F`, for which the “Percent Effect” value (30 µM, 30.03 µM) is reported as 13.53%.
With `O=C(c1ccn(COc2ccc(F)cc2)n1)N1CCCCCC1`, the “Percent Effect” value (30.3 µM, […]) is -66.53%.

The record behind these values is ChEMBL document CHEMBL3988442, “University of Dundee, Small-Polar-MMV Screening Library” (2021).
